Compound activity: PubChem BioAssay, National Center for Advancing Translational Sciences (NCATS)
PNC assembly inh – High Content Assay for Compounds that inhibit the Assembly of the Perinucleolar Compartment; 140,000 tested, 3.1% active; PC3M PTB-GFP, PNC prevalence imaging, 16 h; stronger effect = lower value; activity change (PNC), negative = inhibition, % at 10 µM; AID 2417, 2010;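 active = readout at or below -70, meaning at least 70% loss of cells showing the perinucleolar compartment, a nuclear body marking cancer cells; inconclusive = readout between -30 and a set limit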;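 note: plate controls were DMSO wells for no effect and camptothecin positive control wells for full effect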
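Compounds are pinned in duplicate onto adhered PC3M cells stably expressing GFP-tagged PTB and incubated 16 h at 37 C. Cells are then fixed, nuclei stained with Hoechst, and PNC-positive cells counted.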
IMPase inh – qHTS Assay for Identifying the Cell-Membrane Permeable IMPase Inhibitors; 120,000 tested, under 10 active; AID 901, 2007; Inositol monophosphatase 1 (Rattus norvegicus), P97697; inhibition (IP1 accumulation), % at 46.1 µM; CHO-M1 cells, IP1 accumulation, HTRF TR-FRET ratio; active = well fitted curve in the direction sought with a large enough effect in the signal ratio, not every such curve was filed as active; inconclusive = small, poorly fitted or top-dose-only effect, or a change in a side signal; inactive = no such curve, though single readings can be large or run the other way; the % refers to the signal ratio;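 note: cells stimulated with carbachol in lithium chloride buffer; plate controls were DMSO basal wells for no effect and reference inhibitor wells for full effect; higher means more IMPase inhibition seen as more IP1 and lower FRET ratio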
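Carbachol-driven Gq signalling in CHO-M1 cells (2000/well) generates IP1. Compounds that block IMPase raise IP1 and so reduce the FRET signal from Eu-anti-IP1 and d2-IP1 after a 10 min room-temperature lysis.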
IMPase Li inh – qHTS Assay for Identifying the Cell-Membrane Permeable IMPase Inhibitors: Potentiation with Lithium; CHO-M1 cells, IP1 TR-FRET (IP-One), carbachol + lithium; Potency, µM (top dose mostly 59.4 µM), inactives show at the top dose activity, negative = IMPase inhibition, usual class: inhibitors; 210,000 tested, 0.35% active;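 note: IP1 builds up when IMPase is blocked and the TR-FRET signal falls; potency is the fitted concentration of half-maximal effect; plate controls were basal vehicle for no effect and high inhibitor control for full effect; nearly all actives have a fitted effect of over 50% in size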
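CHO cells stably expressing M1 receptor (2000/well, cultured 16–30 h) treated 30 min at 37C with compound plus low lithium. Cytosolic IP1 by TR-FRET (665/620 ratio and 620 channel) after 10 min lysis; AC50 by Hill fit.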
HPGD inh – qHTS Assay for Inhibitors of HPGD (15-Hydroxyprostaglandin Dehydrogenase). purified HPGD, NADH fluorescence kinetic, PGE2 substrate. 150,000 tested, 4.3% active. Potency, µM, for inactives: top-dose activity change, negative = inhibition, hits mostly inhibitors; active = well fitted inhibition curve with a large enough effect, not every such curve was filed as active; inconclusive = small, poorly fitted or top-dose-only effect, or another doubt; inactive = no such curve, though single readings can be large or run the other way; note: potency is the fitted concentration of half-maximal effect
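20 nM HPGD preincubated 15 min at room temperature with compound in 50 mM Tris-HCl pH 8, 0.01% Tween 20. Started with 1 mM NAD+ and 30 uM prostaglandin E2; NADH fluorescence (360/450 nm) read 5 times over 30-s intervals, last minus first.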
12-hLO inh – qHTS Assay for Inhibitors of 12-hLO (12-human lipoxygenase). 150,000 tested, 0.12% active. AID 1452, 2008. purified 12-hLO, xylenol orange hydroperoxide absorbance. Polyunsaturated fatty acid lipoxygenase ALOX12 (Homo sapiens), P18054. Potency, µM (series often up to 57.1 µM), inactives show at the top dose activity change, negative = inhibition, actives largely listed as inhibitors; note: potency is the fitted concentration of half-maximal effect; nearly all actives have a fitted effect of over 55% in size
Target sequence (P18054 whole entry, looked up): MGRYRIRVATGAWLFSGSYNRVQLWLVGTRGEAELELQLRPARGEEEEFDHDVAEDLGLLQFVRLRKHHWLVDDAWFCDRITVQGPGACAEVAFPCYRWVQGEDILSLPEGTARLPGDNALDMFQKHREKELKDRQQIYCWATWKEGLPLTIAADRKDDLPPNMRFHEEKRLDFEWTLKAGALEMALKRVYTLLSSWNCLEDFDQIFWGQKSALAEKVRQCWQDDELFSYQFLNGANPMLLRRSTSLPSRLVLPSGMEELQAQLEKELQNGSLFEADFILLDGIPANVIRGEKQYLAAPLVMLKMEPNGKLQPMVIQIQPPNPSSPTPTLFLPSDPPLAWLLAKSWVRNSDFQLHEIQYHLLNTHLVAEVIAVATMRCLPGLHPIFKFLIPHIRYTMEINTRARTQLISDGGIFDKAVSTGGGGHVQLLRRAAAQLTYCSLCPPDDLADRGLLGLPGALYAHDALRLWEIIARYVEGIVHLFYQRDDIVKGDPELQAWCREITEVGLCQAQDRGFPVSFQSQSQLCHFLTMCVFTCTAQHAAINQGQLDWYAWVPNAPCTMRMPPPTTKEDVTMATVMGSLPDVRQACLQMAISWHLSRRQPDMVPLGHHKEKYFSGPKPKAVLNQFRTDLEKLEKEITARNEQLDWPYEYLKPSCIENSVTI
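Purified human 12hLO (150 nM final) was preincubated with compounds for 15 min at room temperature in 25 mM Hepes pH 7.0, 0.01% Triton X-100, then reacted with 40 uM arachidonic acid for 30 min. Hydroperoxide was detected with ferrous iron/xylenol orange.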
ALDH1A1 inh – qHTS Assay for Inhibitors of Aldehyde Dehydrogenase 1 (ALDH1A1) | Aldehyde dehydrogenase 1A1 (Homo sapiens), P00352 | Purified ALDH1A1, NADH fluorescence, propionaldehyde substrate | Potency, µM (top dose mostly 75.3 µM), without a hit: at the top dose activity, negative = inhibition, actives largely listed as inhibitors | 220,000 tested, 7.3% active | AID 1030, 2008; active = well fitted inhibition curve with a large enough effect, not every such curve was filed as active; inconclusive = small, poorly fitted or top-dose-only effect, or another doubt; inactive = no such curve, though single readings can be large or run the other way;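 note: potency is the fitted concentration of half-maximal effect; plate controls were no enzyme wells and a reference inhibitor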
* = called active by the depositor; ? = inconclusive; . = no result shown; [ ] = remark or other dose. An excerpt weighted towards active compounds, which were near 11% of everything screened. Unless noted, calls come from the whole dose curve; as a rule, active = well fitted curve in the direction sought with a large enough effect; inconclusive = small, poorly fitted or top-dose-only effect, or another doubt; inactive = no such curve, though single readings can be large; an effect the other way counts as inactive or inconclusive. Unless noted, % is set by controls: 0 for no effect and ±100 for the full control effect.

SMILES	PNC assembly inh	IMPase inh	IMPase Li inh	HPGD inh	12-hLO inh	ALDH1A1 inh
COc1ccc(NC(=O)CCCn2c(=O)c3sccc3n(Cc3cccc(C)c3)c2=O)cc1	-16	-7	8%	-4%	1%	2µM*
C=CCSc1n[nH]c(-c2ccc(OC)cc2)n1	36	8	24%[38.3 µM]	14µM*	3%	?
Cc1cccc(CNc2ccnc(-c3ccccc3CN(C)C)n2)c1	.	.	13%	-16%	5%	-3%
N#Cc1c(Cl)nc(SCc2ccccc2)nc1-c1ccccc1	-25	?	2.5µM*	2.8µM*	-12%	32µM*
CCc1ccc2[nH]c(=O)c(CN(CCN3CCOCC3)C(=O)Nc3ccccc3F)cc2c1	-86*	9	2%[38.3 µM]	-5%	0%	-3%
CCNc1nc(OC)nc(Oc2ccc(=O)n(-c3ccccc3)n2)n1	-94*	12	17%[38.3 µM]	-11%	0%	-5%
Cc1cc(C)nc(SCC(=O)Nc2ccc(S(=O)(=O)Nc3onc(C)c3C)cc2)n1	35	3	1%[38.3 µM]	-5%	4%	26%
Cc1ccc(C(=O)O/N=C2\CC3CCC2(C)C3(C)C)cc1 (stereo not drawn)	?	2[0.0738 µM]	0%	-5%	-3%	13µM*
Cn1c(=O)c(-c2cccs2)nc2cnc(N3CCOCC3)nc21	.	.	15%	.	.	3%
O=C(c1ccccc1Cl)N1CCc2ccccc2C1	30	-6	4%	4.5µM*	1%	?
CCCn1c(SCC(=O)c2ccc3c(c2)OCCO3)nnc1-c1ccco1	21	7	-6%[38.3 µM]	-3%	-3%	-6%
CCOC(=O)[C@H](CCc1ccccc1)N[C@@H](C)C(=O)N1[C@H](C(=O)O)C[C@H]2CCCC[C@@H]21	.	.	8%	-4%	0%	-1%
COC(=O)C1=C(Cn2cnc3ccccc32)NC(=O)NC1c1cc(C)ccc1C (stereo not drawn)	-103*	17	35%[38.3 µM]	-14%	6%	4%
CCOc1ccccc1NC(=O)C(C)N(c1ccccc1)S(C)(=O)=O (stereo not drawn)	.	1	.	.	.	.
CC(=O)/C(C#N)=C1\NC(=O)C(Cc2ccccc2Cl)S1 (stereo not drawn)	-5	-9	?	?	1%	-11%
O=C(c1cc(C(F)(F)F)cc(C(F)(F)F)c1)N1CCC[C@@]2(CCN(Cc3nccs3)C2)C1	.	.	9%	1%	0%	1%
CC(C)(C)c1csc(NC(=O)c2ccncc2)n1	.	.	4%	.	.	-4%
COc1ccc2[nH]c3nc(SCc4nnc(-c5ccc(C)cc5)o4)nnc3c2c1	49	3	33%[38.3 µM]	-4%	-10%	-3%
CCOC(=O)c1c(/N=C/C2C(=O)CCCC2=O)sc2c1CCCC2	.	.	18%	.	.	16µM*
O=C1CCC[C@@H](C(C(=O)OCc2ccccc2)C(=O)OCc2ccccc2)C1	.	.	.	.	.	-23%[13.5 µM]
COc1cc(NC(=S)Nc2ncccc2C)cc(OC)c1OC	.	.	4%	.	.	18µM*
O=C(CSc1ccc(-c2cccs2)nn1)NCc1ccccc1Cl	?	?	-1%	32µM*	16%	0%
CCN(CC)S(=O)(=O)c1ccc(N2CCOCC2)c(NC(=O)COc2ccccc2C#N)c1	.	.	2%	.	.	13µM*
O=C(CSCc1ccccc1Cl)NNC(=S)Nc1ccccc1	10	-1	12%[38.3 µM]	-21%	-15%	14µM*
